This passage reports AC50 and outcome results from PubChem BioAssay (EPA / NIEHS).

Experiment [1] has as its target Sodium channel protein type 1 subunit alpha (Rattus norvegicus) (UniProt P04774). In words: NVS_IC_rNaCh_site2: NovaScreen (NVS) Ion Channel Assay for rat Sodium Channel, Site 2 (NaCh) (AID 2283322).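 Note: hit means loss of radioligand binding signal relative to DMSO so AC50 marks displacement.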 Summed up:
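Initial duplicate single-point testing at 25 uM, followed by concentration-response runs for actives. Binding of radioligand to rat forebrain membranes quantified after 1 h via filter-based radiodetection.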

The target of experiment [2] is bovine Estrogen Receptor (ER), ESR1 (gene 407238) (UniProt P49884). Kind of experiment: NVS_NR_bER: NovaScreen (NVS) Nuclear Receptor Binding Assay for bovine Estrogen Receptor (ER) (AID 2283345).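 Note: actives lower the bound radioligand count which means they displace the ER ligand.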 Summed up:
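Displacement of a radioligand from estrogen receptor in bovine uterine membrane preparations; scintillation signal taken at 18 hours, DMSO as baseline. Single-concentration duplicates (25 uM) preceded concentration-response follow-up of actives.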

In experiment [3] the target is rat Thyrotropin Releasing Hormone Receptor (TRH), Trhr (gene 25570) (UniProt Q01717). In words: NVS_GPCR_rTRH: NovaScreen (NVS) G Protein-Coupled Receptor Assay for rat Thyrotropin Releasing Hormone Receptor (TRH) (AID 2283329).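 Note: hit means lower bound tracer signal versus DMSO baseline.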 Summed up:
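Competitive radioligand binding on rat forebrain membrane preparations, with filtration and scintillation readout after 4 h. Primary testing in duplicate at 25 uM; actives confirmed in concentration-response. DMSO defined baseline.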

Experiment [4] addresses rat Peripheral-type Benzodiazepine Receptor (PBR), Tspo (gene 24230) (UniProt P16257). In words: NVS_MP_rPBR: NovaScreen (NVS) Membrane Protein Assay for rat Peripheral-type Benzodiazepine Receptor (PBR) (AID 2283335). Summed up: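 Competitive displacement of specific radioligand from rat kidney membrane PBR, read by filtration and scintillation after 1 h. Compounds first tested at 25 uM in duplicate, then in concentration series; signal loss relative to DMSO.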

Experiment [5] deals with rat Gamma-Aminobutyric Acid Type A Receptor, Non-Selective (GABAR-NonSelective), Gabra1 (gene 29705) (UniProt P62813). In words: NVS_LGIC_rGABAR_NonSelective: NovaScreen (NVS) Ligand-Gated Ion Channel Assay for rat Gamma-Aminobutyric Acid Type A Receptor, Non-Selective (GABAR-NonSelective) (AID 2283326). The essentials:
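Compounds were first screened in duplicate at 25 uM, with actives run as singleton concentration series (max 50 uM). Binding of a radioligand to rat whole-brain GABA-A preparation was measured by filtration and scintillation counting after 1 h, DMSO baseline.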

Experiment [6] deals with human Peripheral-type Benzodiazepine Receptor (PBR), TSPO (gene 706) (UniProt P30536). In words: NVS_MP_hPBR: NovaScreen (NVS) Membrane Protein Assay for human Peripheral-type Benzodiazepine Receptor (PBR) (AID 2283331).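 Note: hits reduce radioligand binding relative to DMSO baseline.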 Summed up:
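Using human colon-derived membranes, this one-endpoint binding test reads radioligand loss by scintillation after 1 h. Screening started at 25 uM in duplicate, with positive and negative controls on every plate, and actives moved to dose series.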

The target in experiment [7] is Estrogen receptor (Homo sapiens) (UniProt P03372). Kind of experiment: OT_ER_ERaERa_1440: Odyssey Thera (OT) 24-hour HEK293T Protein-Complementation Assay for Estrogen Receptor-alpha/-alpha Homodimer (AID 2283349).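 Note: hits raise fluorescence above DMSO for agonists and antagonists alike.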 Summed up: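 Stably transfected HEK293T; ERα LBD homodimer PCA. 24 h dosing, fluorescence intensity read, gain-of-signal vs DMSO.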
The nature of experiment [8]: NVS_IC_rCaBTZCHL: NovaScreen (NVS) Ion Channel Assay for Calcium Channel, Type L, Benzothiazepine Site (CaBTZCHL) (AID 2283337). Summed up: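 Test chemicals were added to rat cortical membranes and incubated 1.5 h with a tritiated or iodinated radioligand for the benzothiazepine site. Bound ligand was separated by filtration and counted. Actives from the 25 uM duplicate screen were retested in concentration series.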

Experiment [9] deals with Estrogen receptor (Homo sapiens) (UniProt P03372). In words: NVS_NR_hER: NovaScreen (NVS) Nuclear Receptor Binding Assay for human Estrogen Receptor (ER) (AID 2283348). The essentials:
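Radiodetection of ligand displacement in a lysate-based, cell-free format using MCF7 extracts, read at 18 hours. Duplicate 25 uM primary testing, then concentration series for actives.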

The target in experiment [10] is chimpanzee Androgen Receptor (AR), AR (gene 747460) (UniProt O97775). Kind of experiment: NVS_NR_cAR: NovaScreen (NVS) Nuclear Receptor Binding Assay for chimpanzee Androgen Receptor (AR) (AID 2283346).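 Note: radioligand displacement from AR measured by scintillation counting in a cell-free assay.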 Summed up:
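Cell-free radioligand displacement using receptor protein extracted from Sf9/Sf21 cells; bound radioligand measured by scintillation counting 72 hours after chemical dosing. Loss of signal versus DMSO baseline indicates binding; primary screen single-concentration in duplicate at 25 uM, actives followed in concentration series.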

Several values for one entry are separate records, joined by “and”; a condition that tells them apart may be missing. Equal values may be shown once. Results filed as inconclusive are left out. Activity calls are given as the source filed them. Rule for the calls: active = hit-call score of the fitted dose curve at least 0.9, where 1 is the maximum; inconclusive = response in the unintended direction; inactive = score below 0.9.

Chain of rat Peripheral-type Benzodiazepine Receptor (PBR), Tspo (gene 24230) (P16257 whole entry, looked up): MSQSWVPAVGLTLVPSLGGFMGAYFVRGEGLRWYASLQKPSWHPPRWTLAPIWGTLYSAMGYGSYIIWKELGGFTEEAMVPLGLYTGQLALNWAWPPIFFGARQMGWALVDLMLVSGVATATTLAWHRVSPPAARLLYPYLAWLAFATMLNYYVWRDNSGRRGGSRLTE
Chain of Estrogen receptor (Homo sapiens) (P03372 whole entry, looked up, the tested form may be a part): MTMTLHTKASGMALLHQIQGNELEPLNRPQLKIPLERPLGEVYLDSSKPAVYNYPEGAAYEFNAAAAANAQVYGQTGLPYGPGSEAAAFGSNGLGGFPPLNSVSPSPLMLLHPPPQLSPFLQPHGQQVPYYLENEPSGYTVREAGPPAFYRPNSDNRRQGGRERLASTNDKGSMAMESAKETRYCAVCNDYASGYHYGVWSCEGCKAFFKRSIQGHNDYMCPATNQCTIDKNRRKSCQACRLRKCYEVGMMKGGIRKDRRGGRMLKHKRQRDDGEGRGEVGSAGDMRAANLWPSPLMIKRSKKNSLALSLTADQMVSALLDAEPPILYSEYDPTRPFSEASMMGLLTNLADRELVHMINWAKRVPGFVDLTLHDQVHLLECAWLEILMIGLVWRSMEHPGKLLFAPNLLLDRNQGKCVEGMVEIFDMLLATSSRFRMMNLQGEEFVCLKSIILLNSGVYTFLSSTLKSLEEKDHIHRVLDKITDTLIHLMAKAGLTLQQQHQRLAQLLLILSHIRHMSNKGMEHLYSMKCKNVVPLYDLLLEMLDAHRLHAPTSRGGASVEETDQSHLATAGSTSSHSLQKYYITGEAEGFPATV
Chain of rat Thyrotropin Releasing Hormone Receptor (TRH), Trhr (gene 25570) (Q01717 whole entry, looked up): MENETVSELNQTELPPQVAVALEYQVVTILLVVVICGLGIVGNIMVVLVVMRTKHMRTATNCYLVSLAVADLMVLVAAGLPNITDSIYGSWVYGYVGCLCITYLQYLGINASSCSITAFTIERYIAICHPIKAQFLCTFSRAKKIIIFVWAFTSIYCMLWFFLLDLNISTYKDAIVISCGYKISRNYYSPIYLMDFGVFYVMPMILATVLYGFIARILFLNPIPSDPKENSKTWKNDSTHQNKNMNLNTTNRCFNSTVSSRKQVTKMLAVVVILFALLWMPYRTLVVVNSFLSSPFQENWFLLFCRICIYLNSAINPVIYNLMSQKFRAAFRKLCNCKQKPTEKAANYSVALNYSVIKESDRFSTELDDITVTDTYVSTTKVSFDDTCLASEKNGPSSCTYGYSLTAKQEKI
Chain of bovine Estrogen Receptor (ER), ESR1 (gene 407238) (P49884 whole entry, looked up): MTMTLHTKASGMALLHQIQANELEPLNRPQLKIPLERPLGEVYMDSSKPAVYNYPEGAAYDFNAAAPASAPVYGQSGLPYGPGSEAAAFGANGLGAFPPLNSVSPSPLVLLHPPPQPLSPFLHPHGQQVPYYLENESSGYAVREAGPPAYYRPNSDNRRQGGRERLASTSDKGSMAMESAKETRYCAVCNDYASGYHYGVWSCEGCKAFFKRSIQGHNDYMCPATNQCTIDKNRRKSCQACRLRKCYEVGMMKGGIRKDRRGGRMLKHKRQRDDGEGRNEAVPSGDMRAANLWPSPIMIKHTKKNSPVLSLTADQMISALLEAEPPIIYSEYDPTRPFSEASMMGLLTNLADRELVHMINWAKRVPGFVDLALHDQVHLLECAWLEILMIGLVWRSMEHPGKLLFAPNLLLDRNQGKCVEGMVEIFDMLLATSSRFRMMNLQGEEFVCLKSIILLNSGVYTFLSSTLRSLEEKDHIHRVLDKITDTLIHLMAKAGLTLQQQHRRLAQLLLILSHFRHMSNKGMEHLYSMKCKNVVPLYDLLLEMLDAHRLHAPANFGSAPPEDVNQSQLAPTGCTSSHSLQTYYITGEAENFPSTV
Chain of human Peripheral-type Benzodiazepine Receptor (PBR), TSPO (gene 706) (P30536 whole entry, looked up): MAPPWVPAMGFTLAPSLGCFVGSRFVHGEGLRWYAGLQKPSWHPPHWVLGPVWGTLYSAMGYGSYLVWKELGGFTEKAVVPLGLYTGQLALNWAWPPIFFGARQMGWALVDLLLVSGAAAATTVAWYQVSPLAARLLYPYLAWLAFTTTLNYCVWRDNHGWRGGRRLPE
Chain of rat Gamma-Aminobutyric Acid Type A Receptor, Non-Selective (GABAR-NonSelective), Gabra1 (gene 29705) (P62813 whole entry, looked up): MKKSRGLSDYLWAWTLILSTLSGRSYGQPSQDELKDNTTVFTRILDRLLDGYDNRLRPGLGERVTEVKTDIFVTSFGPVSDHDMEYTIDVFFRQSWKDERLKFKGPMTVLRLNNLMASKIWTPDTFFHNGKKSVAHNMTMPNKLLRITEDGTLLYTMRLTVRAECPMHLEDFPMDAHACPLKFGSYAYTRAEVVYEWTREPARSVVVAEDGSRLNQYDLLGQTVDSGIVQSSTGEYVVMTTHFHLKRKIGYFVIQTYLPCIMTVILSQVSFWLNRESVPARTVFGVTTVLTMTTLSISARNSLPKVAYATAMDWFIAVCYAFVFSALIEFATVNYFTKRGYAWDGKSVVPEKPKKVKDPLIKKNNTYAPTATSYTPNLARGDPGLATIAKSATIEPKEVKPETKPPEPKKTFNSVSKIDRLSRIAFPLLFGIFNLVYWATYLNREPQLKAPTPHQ
Chain of chimpanzee Androgen Receptor (AR), AR (gene 747460) (O97775 whole entry, looked up): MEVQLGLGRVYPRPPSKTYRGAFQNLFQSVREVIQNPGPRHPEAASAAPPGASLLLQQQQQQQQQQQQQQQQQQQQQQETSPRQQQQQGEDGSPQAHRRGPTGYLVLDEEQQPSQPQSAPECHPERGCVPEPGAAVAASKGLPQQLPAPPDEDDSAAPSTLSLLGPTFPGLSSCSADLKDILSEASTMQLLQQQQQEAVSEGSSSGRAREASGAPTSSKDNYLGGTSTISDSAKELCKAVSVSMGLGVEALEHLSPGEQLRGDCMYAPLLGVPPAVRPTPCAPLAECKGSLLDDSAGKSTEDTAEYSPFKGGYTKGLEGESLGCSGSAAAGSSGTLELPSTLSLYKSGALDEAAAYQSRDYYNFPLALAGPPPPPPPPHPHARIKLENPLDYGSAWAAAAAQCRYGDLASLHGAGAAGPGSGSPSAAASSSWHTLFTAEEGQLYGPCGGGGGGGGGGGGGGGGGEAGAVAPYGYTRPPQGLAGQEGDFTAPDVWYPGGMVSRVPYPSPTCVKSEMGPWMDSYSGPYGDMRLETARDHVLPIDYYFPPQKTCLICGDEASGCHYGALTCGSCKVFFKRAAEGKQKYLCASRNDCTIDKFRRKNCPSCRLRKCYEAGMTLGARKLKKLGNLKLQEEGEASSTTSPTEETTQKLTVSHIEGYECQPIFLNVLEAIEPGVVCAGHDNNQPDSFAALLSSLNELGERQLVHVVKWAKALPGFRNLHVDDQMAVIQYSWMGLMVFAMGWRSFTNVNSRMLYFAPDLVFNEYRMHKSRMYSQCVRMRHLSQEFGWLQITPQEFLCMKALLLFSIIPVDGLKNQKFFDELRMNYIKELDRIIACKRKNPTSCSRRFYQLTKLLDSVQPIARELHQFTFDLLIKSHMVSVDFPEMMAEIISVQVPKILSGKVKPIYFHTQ

The term AC50 denotes the concentration giving half of the maximal activity seen. As for `O=C(O)C[C@H](O)C[C@H](O)/C=C/c1c(C2CC2)nc2ccccc2c1-c1ccc(F)cc1`, the AC50 in experiment [1] was 3.55 µM (active).
Regarding `CN(C)c1ccc(O)c2c1C[C@H]1C[C@H]3[C@H](N(C)C)C(=O)C(C(N)=O)=C(O)[C@@]3(O)C(=O)C1=C2O`, the compound was called inactive in experiment [2].
For the compound `CC1(C)[C@@H]2CC[C@@]1(C)[C@H](O)C2`, the call in experiment [3] was inactive.
Take `CCCCCCCCCCCCCCCCCC(=O)OCC(CC)CCCC` (stereo not given): in experiment [4], the compound was called inactive.
Regarding `CC(C)=CCC[C@H](C)CC=O`, in experiment [1], the compound was classed as inactive.
Take `O=C(O)c1ccc(C(=O)O)cc1`: the outcome in experiment [3] was inactive.
Consider `CCCC/C=C\CCCCCCCCCC=O`, for which the compound was called inactive in experiment [3].
Turning to `O=C(O)c1ccc([N+](=O)[O-])cc1`, in [5], the concentration at half-maximal activity (AC50) is 4.02 µM (active).
As to `CCN(CC)c1ccc2c(-c3ccccc3C(=O)O)c3ccc(=[N+](CC)CC)cc-3oc2c1`, the result in experiment [3] was inactive. Further, the AC50 in experiment [6] is 16.8 µM (active); in experiment [4] it was 13.2 µM (active); in experiment [7], 12.2 µM (active).
`CC1COc2ccccc2N1C(=O)C(Cl)Cl` (stereo not given): the call in [3], in experiment [8] and in [7] was inactive. Also, the AC50 in [4] is 11 µM (active) and 9.31 µM (active); in experiment [2] it was 0.588 µM (active); in experiment [9], 0.0627 µM (active).
With `COc1cc2ncnc(Nc3cccc(Cl)c3)c2cc1OC`, the compound was called inactive in experiment [6], in [4] and in [8].
Take `CC1=CCC2C(C1)C2(C)C` (stereo not given): the compound was classed as inactive in experiment [2] and in [9].
`C=C(C)C(=O)O`: the compound was called inactive in [3] and in experiment [7].
Take `CC(C)C[C@H]1C(=O)N2CCC[C@H]2[C@]2(O)O[C@](NC(=O)[C@@H]3C=C4c5cccc6[nH]c(Br)c(c56)C[C@H]4N(C)C3)(C(C)C)C(=O)N12`: the call in experiment [3] was inactive. Besides, the AC50 in experiment [10] was 1.05 µM (active).
Turning to `NCCCN1CCOCC1`, the compound was called inactive in experiment [3] and in experiment [7].
Consider `C[Si](O[Si](C)(C)C)O[Si](C)(C)C`, for which the compound was called inactive in [3].
